This is an account of results in PubChem BioAssay (NCI).

About 83,000 compounds went through this panel and 20% of them were active in at least one assay; those are over-represented in the sample as a whole.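 For each line, cells grew in 96-well plates with the test compound present at a single concentration for 48 hours.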 A number with no mark means an inactive call. Active and inactive are the calls of the source. How the source made its calls: active means growth percent below 10; inactive means the rest.

Test systems include HCT-15 colon; HT29 colon; SNB-75 CNS; SNB-19 CNS; U251 CNS; PC-3 prostate; SK-MEL-5 melanoma; UACC-62 melanoma; LOX IMVI melanoma; SK-MEL-28 melanoma; SK-MEL-2 melanoma; EKVX NSCLC; SN12C renal; UO-31 renal; TK-10 renal; ACHN renal; CAKI-1 renal; A498 renal; CCRF-CEM leukemia; MOLT-4 leukemia.
Assay in all cases: NCI-60 one-dose screen, 48 h (100 = growth as untreated, 0 = no growth, -100 = all killed)
Conditions in all cases: 10 µM unless noted

As to `CC1=NC2=NC(=O)/C(=C3/N=C(C)C=C(c4ccccc4)N3N)NN2C(c2ccccc2)=C1`, the growth in the assay on HCT-15 colon was 107%; with HT29 colon, 109%; in the assay with SNB-75 CNS, 116%; in the assay with SNB-19 CNS it was 96.3%; in the assay on U251 CNS it was 105%; in the assay with PC-3 prostate, 96.7%. Besides, the growth with SK-MEL-5 melanoma was 99.1%; with UACC-62 melanoma it was 88.7%; with LOX IMVI melanoma, 102%; with SK-MEL-28 melanoma, 109%; in the assay on SK-MEL-2 melanoma, 108%; in the assay on EKVX NSCLC, 83.8%. Moreover, the growth in the assay with SN12C renal was 100%; in the assay on UO-31 renal, 78.6%; with TK-10 renal, 168%; in the assay on ACHN renal, 101%; in the assay on CAKI-1 renal it was 83.2%; in the assay with A498 renal, 127%. The growth in the assay with CCRF-CEM leukemia is 109%; in the assay with MOLT-4 leukemia, 104%.

`Cc1ccc(NC(=O)CNc2cc(C(N)=O)cc(F)c2C)c(Cl)c1`: the growth is 103% in the assay on HCT-15 colon; 114% with HT29 colon; 48.4% in the assay with SNB-75 CNS; 101% in the assay with SNB-19 CNS; 106% in the assay with U251 CNS; 85.7% in the assay with PC-3 prostate. Further, the growth in the assay with SK-MEL-5 melanoma was 97.1%; with UACC-62 melanoma it was 81.5%; with LOX IMVI melanoma, 94.1%; with SK-MEL-28 melanoma, 99.5%; in the assay with SK-MEL-2 melanoma, 101%; in the assay with EKVX NSCLC, 47.5%. In addition, the growth in the assay with SN12C renal is 77.1%; in the assay with UO-31 renal it was 50.4%; with TK-10 renal it was 102%; with ACHN renal, 88.9%; in the assay with CAKI-1 renal, 62.6%; in the assay on A498 renal, 39%. The growth in the assay with MOLT-4 leukemia is 90.5%.

Regarding `CC(=O)Nc1cccc(Nc2nc(N[C@H](C)c3ccccc3)c3ccccc3n2)c1`, the growth is 41.5% in the assay on HCT-15 colon; 41.1% in the assay on HT29 colon; 30.6% in the assay with SNB-75 CNS; 74% in the assay with SNB-19 CNS; 74.4% in the assay on U251 CNS; 45.5% in the assay with PC-3 prostate. Besides, the growth in the assay with SK-MEL-5 melanoma was 38.8%; in the assay with UACC-62 melanoma, 65.5%; in the assay with LOX IMVI melanoma, 45.6%; in the assay with SK-MEL-28 melanoma, 74.6%; in the assay on SK-MEL-2 melanoma, 73.6%; in the assay on EKVX NSCLC, 52%. For the same molecule, the growth in the assay with SN12C renal was 53.9%; in the assay on UO-31 renal it was 40.5%; with TK-10 renal, 68.1%; with ACHN renal it was 77.9%; in the assay with CAKI-1 renal, 35.8%; in the assay on A498 renal it was 22.8%. For the same molecule, in the assay on MOLT-4 leukemia, the growth is 16.8%.

As to `Nc1nc(Nc2ccccc2SSc2ccccc2Nc2nc(N)nc(-c3cccc(Br)c3)n2)nc(-c2cccc(Br)c2)n1`, the growth in the assay on HCT-15 colon is 50.8%; with HT29 colon, 108%; with SNB-75 CNS, 53.9%; in the assay on SNB-19 CNS, 25.4%; in the assay with U251 CNS it was -43.9% (active); in the assay with PC-3 prostate it was 34.7%. Moreover, the growth with SK-MEL-5 melanoma was 91.2%; in the assay with UACC-62 melanoma, 88.3%; in the assay on LOX IMVI melanoma it was -62.1% (active); in the assay with SK-MEL-28 melanoma, 98.9%; in the assay on SK-MEL-2 melanoma, 109%; in the assay with EKVX NSCLC, 42.8%. The growth with SN12C renal was 63.7%; in the assay on UO-31 renal it was -7.87% (active); with TK-10 renal, 104%; with ACHN renal, 50.1%; with CAKI-1 renal, 21.6%; with A498 renal, 72%. For the same molecule, the growth in the assay on MOLT-4 leukemia is 52%.

For the molecule `CC1(C)CC[C@]2(C(=O)N3CCOCC3)CC[C@]3(C)C(=CC[C@@H]4[C@@]5(C)C/C(=C/c6ccco6)C(=O)C(C)(C)[C@@H]5CC[C@]43C)[C@@H]2C1`, the growth in the assay on HCT-15 colon is 81.5%; with HT29 colon, 82.7%; with SNB-75 CNS, 28.6%; in the assay on SNB-19 CNS, 100%; in the assay on U251 CNS, 101%; in the assay on PC-3 prostate it was 60.3%. Also, the growth in the assay on SK-MEL-5 melanoma is 94.2%; in the assay on UACC-62 melanoma, 80.3%; with LOX IMVI melanoma it was 63.9%; with SK-MEL-28 melanoma, 91.6%; with SK-MEL-2 melanoma it was 103%; in the assay with EKVX NSCLC, 63.4%. The growth is 86% in the assay on SN12C renal; 49.9% in the assay on UO-31 renal; 75.8% in the assay on TK-10 renal; 81.7% in the assay on ACHN renal; 37% with CAKI-1 renal; 68.7% with A498 renal. For the same molecule, the growth with MOLT-4 leukemia is 52.3%.

On to `Cc1ccc(S(=O)(=O)N(CC[C@@H]2C[C@H]2c2cc3ccccc3o2)S(=O)(=O)c2ccc(C)cc2)cc1`, for which the growth with HCT-15 colon is 94.5%; in the assay on HT29 colon, 94%; in the assay on SNB-75 CNS it was 89%; in the assay with SNB-19 CNS, 94.6%; with U251 CNS, 92.5%; with PC-3 prostate, 87%. The growth with SK-MEL-5 melanoma was 96.1%; in the assay with UACC-62 melanoma it was 69.1%; in the assay on LOX IMVI melanoma, 95.1%; in the assay with SK-MEL-28 melanoma it was 93.5%; in the assay with SK-MEL-2 melanoma, 102%; in the assay with EKVX NSCLC, 95.3%. Also, the growth is 94.6% in the assay on SN12C renal; 80% with UO-31 renal; 98.6% in the assay on TK-10 renal; 98.2% in the assay on ACHN renal; 86% with CAKI-1 renal; 75.8% with A498 renal. For the same molecule, the growth in the assay on CCRF-CEM leukemia was 93.3%; in the assay on MOLT-4 leukemia, 88.8%.

Regarding `CNC(=O)c1cc(-c2ccc(NC(=S)Nc3cc(C(F)(F)F)cc(C(F)(F)F)c3)cc2)nc2cccnc12`, the growth in the assay on HCT-15 colon was 107%; in the assay with HT29 colon it was 108%; in the assay on SNB-75 CNS, 49.1%; with SNB-19 CNS, 104%; in the assay with U251 CNS it was 103%; in the assay with PC-3 prostate, 80.6%. The growth is 92.7% in the assay with SK-MEL-5 melanoma; 95.3% in the assay on UACC-62 melanoma; 93.9% in the assay on LOX IMVI melanoma; 103% with SK-MEL-28 melanoma; 99.3% in the assay with SK-MEL-2 melanoma; 70% in the assay with EKVX NSCLC. In addition, the growth in the assay with SN12C renal is 86.7%; in the assay on UO-31 renal, 59.7%; in the assay with TK-10 renal, 68.9%; in the assay with ACHN renal, 101%; in the assay with CAKI-1 renal, 71.4%; in the assay on A498 renal it was 47.2%. Also, the growth with CCRF-CEM leukemia was 94.5%; in the assay with MOLT-4 leukemia, 88%.

Turning to `O=C(Nc1ccc2c(ccn2Cc2ccccn2)c1)c1ccnnc1`, the growth in the assay with HCT-15 colon was 111%; with HT29 colon, 103%; in the assay with SNB-75 CNS, 56%; in the assay on SNB-19 CNS it was 102%; in the assay with U251 CNS, 108%; in the assay on PC-3 prostate, 91.4%. Moreover, the growth is 98.9% in the assay with SK-MEL-5 melanoma; 86.3% in the assay with UACC-62 melanoma; 101% with LOX IMVI melanoma; 108% in the assay on SK-MEL-28 melanoma; 102% in the assay on SK-MEL-2 melanoma; 75.6% with EKVX NSCLC. Further, the growth is 70.2% with SN12C renal; 58.8% in the assay on UO-31 renal; 60.2% with TK-10 renal; 97.3% in the assay on ACHN renal; 65.9% with CAKI-1 renal; 56.8% in the assay on A498 renal. Moreover, the growth with MOLT-4 leukemia is 115%.
